Results: PubChem BioAssay AID1851 (National Center for Advancing Translational Sciences (NCATS), 2009)
Values joined by “and” are separate entries in the source; they are usually repeats but may differ in a detail not shown here. Equal values may be shown once. About 2,600 (16%) of roughly 16,000 compounds were called active. Not shown: some 20% with an inconclusive outcome. These entries were drawn from the full list. Unmarked numbers belong to inactive results. Calls follow the shape of the dose curve; as a rule, active = well fitted curve in the direction sought with a large enough effect; inconclusive = small, poorly fitted or top-dose-only effect, or effect the other way; inactive = no such curve, though single readings can be large or run the other way. Peptide text beside a SMILES is read from it. * marks the point of attachment. Cbz = O=C(OCc1ccccc1)*

These compounds were tested against Cytochrome P450 2D6 (Homo sapiens) (UniProt P10635) (assay: Cytochrome panel assay with activity outcomes). Conditions: recombinant CYP, pro-luciferin dealkylation, luminescence, p450-cyp2d6; series mostly up to 57.1 µM; activity, negative = inhibition: at the top concentration.
% is scaled to controls: 0 for no effect and ±100 for the full control effect.

Sequence of Cytochrome P450 2D6 (Homo sapiens) (P10635 whole entry, looked up): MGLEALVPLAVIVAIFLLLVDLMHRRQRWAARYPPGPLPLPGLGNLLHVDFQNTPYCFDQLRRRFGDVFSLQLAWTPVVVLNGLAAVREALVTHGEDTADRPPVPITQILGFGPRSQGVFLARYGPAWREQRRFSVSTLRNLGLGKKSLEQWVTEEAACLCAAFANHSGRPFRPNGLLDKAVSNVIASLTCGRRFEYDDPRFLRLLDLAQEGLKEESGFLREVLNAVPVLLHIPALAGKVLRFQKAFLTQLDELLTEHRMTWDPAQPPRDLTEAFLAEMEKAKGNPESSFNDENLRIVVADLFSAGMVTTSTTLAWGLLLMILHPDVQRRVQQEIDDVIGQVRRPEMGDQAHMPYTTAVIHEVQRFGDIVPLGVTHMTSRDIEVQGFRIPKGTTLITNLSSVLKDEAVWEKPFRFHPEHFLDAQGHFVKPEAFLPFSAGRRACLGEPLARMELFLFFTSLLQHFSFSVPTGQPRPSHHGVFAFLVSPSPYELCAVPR

In order of falling activity, negative = inhibition:
1. CO[C@@H]1COC(=O)CC=C[C@@H](C)[C@@H]2C=C[C@@H](O)[C@@H](COC(=O)C/C=C\[C@H]1C)O2  20% [at 11.4 µM]
2. CN(C)CCNCCN  8.7% [at 11.4 µM]
3. COc1ccc(/C=C(\C#N)C(N)=O)c(OC)c1  -4.62% [at 11.4 µM]
4. O=C1[C@H]2CCn3c(=O)n(-c4ccccc4)c(=O)n3[C@H]2[C@H](O)[C@H]2O[C@@H]12  -6.63% [at 11.4 µM]
5. O=S(=O)(O)c1cc(O)c2c(N=Cc3ccccc3O)cc(S(=O)(=O)O)cc2c1  -8.82% [at 11.4 µM]
6. O=S(=O)(O)c1cc(N=Nc2cccc3ccccc23)c(O)c2ncccc12  -9.94% [at 11.4 µM]

In order of rising “activity, negative = inhibition” value:
1. CCC(Sc1nc2n[nH]c(C)c2c(=N)n1-c1cccc(Cl)c1)C(=O)NCCOC (stereo not given)  -29.6%
2. Cc1ccc(/C(N)=N/OC(=O)Cc2cccs2)cc1  -28.3%
3. O=C(NNC(=O)C1CC(c2cccnc2)=NO1)Nc1cccc(F)c1 (stereo not given)  -21.5%
4. N#Cc1c(-c2ccc(Cl)cc2)nc2n(c1=O)CCCS2  -20.7%
5. C[C@H](NC(=O)/C(C#N)=C/c1ccc(O)c(O)c1)c1ccccc1  -20.2%
6. NC(=O)NCc1ccc(Cl)cc1  -19.7%
7. C#CCSc1nc(Cc2ccc(Cl)cc2)nc2ccccc12  -18.9%
8. Cc1ccc(-n2nnnc2Sc2nc([N+](=O)[O-])nn2C)cc1C  -18.4%
9. O=c1c(CCc2ccccc2)nc2cncnc2n1Cc1ccccc1Cl  -18.3%
10. O=C(NCCO[N+](=O)[O-])c1cccnc1  -17.2%
11. Clc1ncccc1-c1nc2ccccc2n1Cc1ccccc1  -16.7%
12. Fc1ccc(CSc2ncnc3sc4c(c23)CCCC4)cc1  -16.6%
13. O=C(CCc1ccccc1)NCc1cccnc1  -16.4%
14. CCCOc1ccc(C(=O)CCNc2ccc(C)c(Cl)c2)cc1  -13.7%
15. O=C(NC(=S)Nc1ccc(Oc2ccc(Cl)cc2)cc1)c1ccccc1  -13.6%
16. COc1cccc(C2=NOC(C(=O)NCCN3CCOCC3)C2)c1 (stereo not given)  -13.5%
17. O=c1[nH]c2cc(Br)cnc2nc1/C=C(\O)c1ccc(F)cc1  -12.9%
18. COc1ccc(-n2c(=O)c(-c3cccc(Cl)c3)nc3cncnc32)cc1  -12.5%
19. CC(C)[C@H](NC(=O)OCc1ccccc1)C(=O)N[C@H](C=O)Cc1ccccc1 (Cbz-Val-Phe-aldehyde)  -11.9%
20. CCOC(=O)c1cnc2cc(-c3ccc(C(C)(C)C)cc3)nn2c1N  -11.3%
21. COC(=O)[C@@H]1C[C@H]1[C@@H](NC(=O)c1cccnc1)c1ccccc1  -11.1%
22. CCOC(=O)C1(N(CC)CC)Sc2cc(C)ccc2NC1=O (stereo not given)  -10.6%
23. CC1=C(C(N)=O)C(c2cccs2)n2nc(-c3cccc(Cl)c3)nc2N1 (stereo not given)  -10.2%
24. COc1c(F)c(F)c(C(=O)O)c(Nc2ccc(C)cc2)c1F  -9.49%
25. COC(=O)[C@H]1C[C@@H]1[C@H](NC(=O)OCc1ccccc1)c1ccccc1  -9.48%
26. Cc1cc(S(=O)(=O)NCCN(C)C)c(C)s1  -9.26%
27. COc1cc(/C=C(\C#N)C(=O)c2ccc(O)c(O)c2)cc(I)c1O  -8.81%
28. COc1cc(/C=C(/NC(=O)c2ccccc2)C(=O)Nc2ccccc2)c([N+](=O)[O-])cc1OC  -7.54%
29. CCOC(=O)CC(NC(=O)c1ccco1)c1ccc(OC)cc1 (stereo not given)  -7.1%
30. C[C@@H](NC(=O)/C(C#N)=C/c1ccc(O)c(O)c1)c1ccccc1  -7.05%
31. CCc1c(C)c2c(C)[nH]nc2oc1=O  -6.95%
32. COc1ccc2c(c1)c(CC(=O)O)c(C)n2Cc1ccc(Cl)cc1  -6.32%
33. Cc1cc(SCC(=O)c2cccs2)nc2c(C)cccc12  -6.27%
34. COc1ccc(C2=NOC(C(=O)NCc3ccco3)C2)cc1OC (stereo not given)  -6.05%
35. N#C/C(=C\c1ccc(O)c(O)c1)C(=O)NCc1ccccc1  -5.88%
36. Cc1nn2c3c(cnc2c1-c1ccccc1)C(=O)CC(c1ccccc1)C3 (stereo not given)  -5.55%
37. Cc1nc(S(=O)(=O)c2cccc(Cl)c2)nc2c1CCC2  -5.41%
38. CCCC[C@@H]1C[C@H]1C(NC(=O)c1ccccc1)c1ccccc1 (stereo not given in full)  -3.89%
39. COCCn1c(=O)c(-c2cccc(C#N)c2)nc2cnc(Oc3ccccc3)nc21  -3.81%
40. COc1cccc(C2=NOC(C(=O)NCc3ccccn3)C2)c1 (stereo not given)  -3.24%
41. CN1CCN(c2ncc3nc(-c4cc(F)cc(F)c4)c(=O)n(C4CC4)c3n2)CC1  -3.22%
42. Cc1nc2cnc(N3CCNCC3)nc2n(-c2ccccc2)c1=O  -1.85%
43. O=C(c1cc(C(F)(F)F)cc(C(F)(F)F)c1)N1CCC[C@@]2(CCN(c3ncccn3)C2)C1  -1.56%
44. COCCn1c(=O)cnc2cnc(Oc3cccc(Cl)c3)nc21  -1.14%
45. Nc1nc(Cl)nc2c1ncn2[C@@H]1O[C@@H](CO)[C@@H](O)[C@H]1O  -1.08%
46. COCCNC(=O)C1CC(c2cccc(OC)c2)=NO1 (stereo not given)  -0.287%
47. Nc1nonc1-c1nc2ccccc2n1Cc1ccc(F)cc1Cl  0.412%
48. O=C(c1cc(C(F)(F)F)cc(C(F)(F)F)c1)N1CCC2(CC1)CCN(c1ccccn1)CC2  0.968%
49. O=C(NCC1CCCO1)c1nn2c(c1Cl)NC(c1ccc(F)cc1)CC2C(F)(F)F (stereo not given)  1.28%
50. CC(=O)NC(NC(C)=O)c1ccc(Br)cc1  1.99%
51. O=C1OC2CC3CC1CC(O)(C3)C2 (stereo not given)  2.14%
52. C[C@@]1(C(NC(=O)Cc2ccccc2)c2ccc(-c3ccccc3)cc2)C[C@H]1C1CCCCC1 (stereo not given in full)  2.63%
53. Cc1cc(C)n(-c2nc(Nc3ccccc3C)nc(-n3nc(C)cc3C)n2)n1  2.75%
54. CCCC[C@]1(C2CCCC2)Cc2cc(OCC(=O)O)c(Cl)c(Cl)c2C1=O  2.96%
55. C[C@@]1(C(NC(=O)c2ccc(-c3ccccc3)cc2)c2ccc(Cl)cc2)C[C@H]1C1CCCCC1 (stereo not given in full)  3.15%
56. Cc1ccc(Cn2cccc(NC(=O)NCc3ccccc3)c2=O)cc1  3.4%
57. COC(=O)c1ccc(C(NC(=O)c2ccccc2)[C@]2(C)C[C@H]2C2CCCCC2)cc1 (stereo not given in full)  3.73%
58. Cc1onc(-c2ccccc2)c1C(=O)NC(CC(=O)O)c1ccc(OC(C)C)cc1 (stereo not given)  3.77%
59. C=C(C)C1Cc2nc(N)nc(C)c2C1 (stereo not given)  4.24%
60. Cc1nc2nc[nH]n2c(=O)c1NC(=O)CC12CC3CC(CC(C3)C1)C2  6.11%
61. COc1ccc(CNC(=O)C2CSC(=O)C2)cc1 (stereo not given)  6.49%
62. CC(C)(C)c1cccc(Oc2nn[nH]n2)c1  7.78%
63. COc1cccc(C2=NOC(C(=O)Nc3ccc(OC)c(OC)c3)C2)c1 (stereo not given)  8.04%
64. COc1cccc(Cn2c(=O)c(-c3cccs3)nc3cnc(Nc4cccc(OC)c4)nc32)c1  9.04%
65. Nc1ncncc1-c1ccc([N+](=O)[O-])cc1  9.87%
66. CCOC(=O)/C(C#N)=C\c1ccc(OCC(=O)Nc2ccc(C)cc2C)c(OC)c1  9.89%
67. CC(=O)N(CC(=O)O)c1ccccc1C(=O)O  10.9%
68. Cn1c(C(=O)O)c(CC(=O)NCc2cccnc2)c2ccccc21  20.8%
69. CCOc1ccc(C(=O)CCC(=O)O)cc1  23.3%
70. O=C(O)CC(c1cccc2ccccc12)n1cccc1 (stereo not given)  29.7%

In order of rising “activity, negative = inhibition” value:
1. CNC(=O)c1c(I)c(C(=O)NCC(=O)Nc2c(I)c(C(=O)O)c(I)c(C(=O)NCCO)c2I)c(I)c(N(C)C(C)=O)c1I  -4.4% [at 25.6 µM]
2. CC1(C)O[C@@H]2C[C@H]3[C@H]4C[C@H](F)C5=CC(=O)C=C[C@@]5(C)[C@@H]4[C@H](O)C[C@]3(C)[C@]2(C(=O)CO)O1  -4.12% [at 25.6 µM]
3. Nc1nc2n[nH]nc2c(=O)[nH]1  -3.06% [at 25.6 µM]
4. CCOC(=O)[C@H](CCc1ccccc1)N[C@@H](C)C(=O)N1CCC[C@H]1C(=O)O  3.29% [at 25.6 µM]
5. COc1cc2cc3c4cc(OC)c(OC)cc4cc[n+]3c(C)c2cc1OC  4.46% [at 25.6 µM]

For `N#C/C(=C\c1ccc(O)c(O)c1)C(=O)NCCCc1ccccc1`, the AC50 was 31.6 µM (active).
With `N#C/C(=C\c1ccc(O)c(O)c1)C(=O)OCCc1cccs1` the AC50 was 12.6 µM (active).
For `Cc1ccc(C)c(NC(=O)NCc2ccc(Cl)cc2)c1`, the AC50 was 3.98 µM (active).
With `O=C(NCc1ccc2c(c1)OCO2)C1CC(c2cccc(Br)c2)=NO1` (stereo not given) the AC50 was 0.891 µM (active).
For `COc1ccc(CNC(=O)C2CC(c3cccc([N+](=O)[O-])c3)=NO2)cc1` (stereo not given), the AC50 was 5.01 µM (active).
For `COc1cccc(C2=NOC(C(=O)NCc3ccccc3)C2)c1` (stereo not given), the AC50 was 12.6 µM (active).
For `COc1cccc(C2=NOC(C(=O)Nc3cccnc3)C2)c1` (stereo not given), the AC50 was 11.2 µM (active).
`CCCCOc1ccc(C(=O)CCN2CCCCC2)cc1` was tested, and the AC50 was 5.01 µM (active).
For `Clc1ccc(Cn2c(-c3cccnc3Cl)nc3ccccc32)c(Cl)c1`, the AC50 was 7.94 µM (active).
`CC1CC2(CCCCC2)N2C(=O)C(=O)c3cccc1c32` (stereo not given) was tested, and the AC50 was 7.94 µM (active).
For `COc1cc(/C=C(\C#N)C(N)=O)cc(CSc2nc3ccccc3s2)c1O`, the AC50 was 0.0251 µM (active).
With `CCC[C@@H]1C[C@@]1(CCC)C(NC(=O)OCc1ccccc1)c1ccc(-c2ccccc2)cc1` (stereo not given in full) the AC50 was 7.94 µM (active).
In the case of `CCC[C@@H]1C[C@@]1(CCC)C(NC(=O)c1ccccc1)c1cccc(Cl)c1` (stereo not given in full), the AC50 is reported as 3.16 µM (active).
With `CCC[C@@H]1C[C@@]1(CCC)C(NC(=O)c1ccco1)c1ccc(Cl)cc1` (stereo not given in full) the AC50 was 3.98 µM (active).
For `CCN1/C(=C/c2ccc3cccc(C)c3[n+]2CC)Sc2ccccc21`, the AC50 was 0.0708 µM (active).
For `CCN(CCO)Cc1csc2cccc(Br)c12`, the AC50 was 15.8 µM (active).
`O=C(CSCc1c(Cl)cccc1Cl)NCc1cccnc1` was tested, and the AC50 was 15.8 µM (active).

In the case of `CO[C@H]1COC(=O)C/C=C\[C@@H](C)COC(=O)[C@@H](CCSC)NC(=O)C/C=C\[C@@H]1C`, the activity, negative = inhibition is reported as 14% [at 11.4 µM] and 6.2% [at 11.4 µM].
For `CO[C@@H]1COC(=O)C/C=C\[C@H](C)[C@@H](NS(=O)(=O)c2ccc(C)cc2)COC(=O)C/C=C\[C@@H]1C`, the activity, negative = inhibition was 1.88% [at 11.4 µM] and 8.18% [at 11.4 µM].
